In the library only some 27% were active in any assay of this set; here they are far more common.
CYP2C9 act: human CYP2C9 activators, primary screen, biochemical, luminescence; 96,000 tested, 1.4% active; Cytochrome P450 2C9 (Homo sapiens), P11712; recombinant CYP2C9, luciferin-H conversion; active compounds read high; factor 1 = untreated enzyme, 0 = blocked; AID 1024, 2008; activation factor at 5 µM;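 active = activation factor of 2 or more for CYP2C9 at a 5 µM dose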;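 note: 0 = sulfaphenazole-blocked wells and 1 = vehicle-only wells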
Target sequence (P11712 whole entry, looked up): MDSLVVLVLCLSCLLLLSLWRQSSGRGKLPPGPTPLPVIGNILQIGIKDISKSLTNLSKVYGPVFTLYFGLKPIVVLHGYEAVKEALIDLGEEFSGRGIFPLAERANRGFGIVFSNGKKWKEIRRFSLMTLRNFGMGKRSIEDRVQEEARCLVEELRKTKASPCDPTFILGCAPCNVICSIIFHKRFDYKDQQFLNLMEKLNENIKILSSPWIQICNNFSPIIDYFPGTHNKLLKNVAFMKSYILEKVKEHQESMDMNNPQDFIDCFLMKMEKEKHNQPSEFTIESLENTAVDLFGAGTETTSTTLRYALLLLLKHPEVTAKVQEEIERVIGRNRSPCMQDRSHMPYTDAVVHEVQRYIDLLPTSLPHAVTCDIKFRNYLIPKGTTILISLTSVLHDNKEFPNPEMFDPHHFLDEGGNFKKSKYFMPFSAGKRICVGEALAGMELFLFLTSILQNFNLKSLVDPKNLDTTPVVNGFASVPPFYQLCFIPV
CYP2C19 activ: human CYP2C19 activators, primary screen, biochemical, luminescence; 96,000 tested, under 10 active; Cytochrome P450 2C19 (Homo sapiens), P33261; recombinant CYP2C19, luciferin-H EGE luminescence; active compounds read high; 0 = fully inhibited enzyme, 1 = untreated enzyme; activation factor at 5 µM;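 active = activation factor of at least 2 at 5 µM in the primary screen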;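 note: 0 = wells with 2.5 mM tranylcypromine and 1 = vehicle-only wells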
CYP2C19 inh: blockers of cytochrome P450 2C19 activity – biochemical, luminescence, ADME assay, primary screen; inhibition, % at 5 µM; 96,000 tested, 21% active; CYP2C19 Supersomes, luciferin-H EGE luminescence, 30 min; P33261;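 active = CYP2C19 inhibition above a set limit at 5 µM in the primary screen, cut at about 50% in these data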;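 note: plate controls were negative control wells for no effect and 2.5 mM tranylcypromine positive control for full effect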
CYP2C9 inhib: blockers of cytochrome P450 2C9 activity – biochemical, luminescence, ADME assay, primary screen; P11712; CYP2C9 Supersomes, luciferin-H conversion; inhibition, % at 5 µM; 96,000 tested, 20% active; AID 777, 2007;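 active = blocking of liver enzyme CYP2C9 beyond about 50% at 5 µM, limit read from the data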
Cav3 T inh: Cav3.2 calcium influx blockers – cell-based, Fluo-4 calcium fluorescence, FDSS, MLSMR library, primary screen; 100,000 tested, 4% active; Voltage-dependent T-type calcium channel subunit alpha-1H (Homo sapiens), O95180; Cav3.2-expressing cells; active compounds read low; B-score at 10 µM;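 active = single-dose well whose peak fluorescence ratio is a statistical outlier from its plate by either plate-standardised score or position-corrected B-score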
* hit, by the source's call; nt = no result given.

SMILES	CYP2C9 act	CYP2C19 activ	CYP2C19 inh	CYP2C9 inhib	Cav3 T inh
Nc1nnc(Cc2ccc(Cl)c(Cl)c2)s1	0.9	0.4	58.1*	7.5	-1.59
CC(C)NC(=O)CSCc1c(Cl)cccc1Cl	0.8	0.6	42.1	21.2	0.355
Cn1cccc1Cc1nnc(SCC(=O)Nc2ccc(Cl)cc2)n1-c1ccc(F)cc1	0.4	0.5	53.6*	57.8*	-9.77*
CCN1C(=O)N[C@@H](c2ccco2)C(C(=O)OC)=C1C	nt	nt	nt	nt	-2.42
CCO[C@@H]1OC(C(=O)N2CCOCC2)=C[C@H](c2ccc(C(F)(F)F)cc2)[C@H]1CCCO	nt	nt	nt	nt	-0.669
Cc1cc(C)cc(NC(=O)CCc2nc3ccccc3[nH]2)c1	1.3	1	1.4	-29.0	-0.388
Cc1ccc(CNC(=O)C(=O)NCC2OCCN2C(=O)c2ccc(Cl)cc2)cc1 (stereo not given)	nt	nt	nt	nt	-4.37*
CC(NS(=O)(=O)c1ccccc1)C(c1cccs1)N1CCN(C)CC1 (stereo not given)	1	0.4	63.4*	2.8	0.877
CCCCCN(C(=O)COC(=O)c1ccc(Br)o1)c1c(N)n(CCCC)c(=O)[nH]c1=O	0.9	1	-1.0	7.4	nt
O=C(NC(=O)c1ccc(Cl)cc1)Nc1cc(N2CCCCC2)ncn1	nt	nt	nt	nt	-0.194
CCCOc1cc(N(CC)CC)ccc1/C=C(/C#N)c1nc2ccc(C)cc2[nH]1	0.4	0.8	21.6	57.9*	-5*
COc1ccc(CNC(=O)CN(Cc2ccccc2)S(=O)(=O)c2ccc(Cl)cc2)cc1	0	0	99.5*	96.1*	-3.51
Clc1ccc(Cl)c(-c2nn3c(COc4ccccc4)nnc3s2)c1	0.5	0.7	28.6	50.1*	2.19
COc1ccc(OCc2nnc(SCC(=O)N3CCCc4ccccc43)n2-c2ccc(C)cc2)cc1	0.1	0.4	61.6*	86.9*	-8.19*
CC/C(=N\NS(C)(=O)=O)c1ccccc1	1.2	0.9	10.4	-19.8	0.281
CC1=C(C#N)C(Nc2cc(C)ccn2)(C(F)(F)F)C(=O)N1 (stereo not given)	0.7	0.2	76.1*	26.3	0.113
CC1(C)Cc2nc3nc(SCC(=O)NCCc4ccccc4)n(-c4ccccc4)c(=O)c3cc2CO1	0.9	1.1	-7.9	6.6	1.28
CCCCC(c1nnnn1C1CCCC1)N1CCN(C2CCCC2)CC1 (stereo not given)	0.7	0.5	46.5	32.8	0.234
CCOC(=O)CN1C(=O)C(Sc2n[nH]c(-c3ccc(O)cc3)n2)CCc2ccccc21 (stereo not given)	0.1	0.2	81.6*	93.5*	-6.47*
CCn1c(SCC(=O)NC2CCCC2)nnc1-c1c[nH]c2ccccc12	0.2	0.6	41.9	78.5*	2.94
CCn1c(SCC(=O)Nc2nonc2C)nnc1-c1ccco1	0.7	0.1	85.5*	32.2	nt
C/C(=N\NC(=O)c1ccc(Br)cc1)c1ccccc1	0.7	0.4	61.1*	28.3	-0.0321
CC(C)OC(=O)CC(NC(=O)OC(C)(C)C)c1ccccc1 (stereo not given)	nt	nt	nt	nt	0.366
Cc1cc(C(=O)NCc2ccccc2Br)no1	1.1	0.3	69.5*	-12.1	0.138
O=C(/C=C/c1cccnc1)c1ccc(NC(=O)c2cccc(Br)c2)cc1	0.3	0.6	38.3	70.3*	2.08
SMILES	CYP2C9 act	CYP2C19 activ	CYP2C19 inh	CYP2C9 inhib	Cav3 T inh
Cc1cc(C)cc(NC2=CC(=O)CC(c3ccco3)C2)c1 (stereo not given)	1.2	1	-0.9	-21.5	-0.879
COc1ccc(C)cc1NC(=O)C(=O)NNC(=O)c1ccco1	1.5	0.5	49.7	-52.7	-0.733
O=C(CSCc1ccccc1)NCc1ccc2c(c1)OCO2	0.1	0.5	54.2*	91.0*	0.383
COc1ccc(-c2cc(-c3ccccc3)nc(-c3ccc4c(c3)NC(=O)CO4)c2)cc1	0.7	0.9	8.1	32.6	-0.964
CN(Cc1ccccc1)c1nc(N)c([N+](=O)[O-])c(Nc2cccc(F)c2)n1	0.2	0.6	38.1	78.6*	-0.511
c1cc2[nH]snc2c2nc(C3CC3)nc12	0.9	0.7	26.4	8.2	-0.287

Screens as filed in PubChem BioAssay.
